# High-throughput results from PubChem.
# NPC1 promoter act: activates the NPC1 promoter; Huh7 NPC1 promoter luciferase reporter, 24 h; Potency, µM (doses to about 9.22 µM), actives largely listed as activators; actives 2.4% (n = 320,000); further: nearly all actives have a fitted effect of over 60% in size
#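 Cells: Huh7 expressing luciferase under the NPC1 promoter, 1500/well. Seeded 2 h, compound added, incubated 24 h at 37 °C. Luciferase reagent, 10 min ambient, then luminescence.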
# Rab9 promoter act: activates the Rab9 promoter | actives 2.8% (n = 320,000) | AID 485297 | Huh7 Rab9 promoter-luciferase reporter, luminescence, 24 h | Potency, µM (top dose mostly 9.22 µM), actives largely listed as activators; further: nearly all actives have a fitted effect of over 60% in size
#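 Measured in stably transfected Huh7 cells bearing a Rab9 promoter–luciferase construct: 24 h compound treatment at 37 °C, followed by luminescence detection.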
# p53 reactivation: mutant p53 re-activation in reporter cells; H1299 p53-A138V BP100-luciferase reporter, luminescence, 24 h; Potency, µM (series often up to 92.2 µM), hits mostly activators; actives 0.063% (n = 320,000); AID 504706; further: nearly all actives have a fitted effect of over 45% in size
#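 H1299 (p53-null), stable ts p53-A138V + BP100-Luc; 1000 cells/well, Opti-MEM/10% FBS; cpd 4 pt, 1:5; 24 h, 37 deg C, 5% CO2; detection reagent 10 min RT; luminescence.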
# SMN2 splice enh: SMN2 splice variant enhancement; actives 2.8% (n = 210,000); HEK293 SMN2-luciferase splicing reporter, luminescence, 30-36 h; Potency, µM (top dose mostly 46.1 µM), most hits filed as activators; further: nearly all actives have a fitted effect of over 55% in size
#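 HEK293 cells carry an SMN2 […]–luciferase reporter in which exon 7 inclusion puts luciferase in frame. Cells were plated 10-12 h before compound addition, then incubated 30-36 h at 37C. ONE-Glo luminescence was read; sodium butyrate at 4.5 mM final served as control.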
# FLuc counter: firefly luciferase modulation, counter-screen for miR-21 project; actives 6.9% (n = 360,000); Potency, µM (highest dose often 57.5 µM), most hits filed as inhibitors; AID 588342; P08659; purified FLuc, Km substrates, luminescence inhibition; further: nearly all actives have a fitted effect of over 55% in size
# Target sequence (P08659 whole entry, looked up): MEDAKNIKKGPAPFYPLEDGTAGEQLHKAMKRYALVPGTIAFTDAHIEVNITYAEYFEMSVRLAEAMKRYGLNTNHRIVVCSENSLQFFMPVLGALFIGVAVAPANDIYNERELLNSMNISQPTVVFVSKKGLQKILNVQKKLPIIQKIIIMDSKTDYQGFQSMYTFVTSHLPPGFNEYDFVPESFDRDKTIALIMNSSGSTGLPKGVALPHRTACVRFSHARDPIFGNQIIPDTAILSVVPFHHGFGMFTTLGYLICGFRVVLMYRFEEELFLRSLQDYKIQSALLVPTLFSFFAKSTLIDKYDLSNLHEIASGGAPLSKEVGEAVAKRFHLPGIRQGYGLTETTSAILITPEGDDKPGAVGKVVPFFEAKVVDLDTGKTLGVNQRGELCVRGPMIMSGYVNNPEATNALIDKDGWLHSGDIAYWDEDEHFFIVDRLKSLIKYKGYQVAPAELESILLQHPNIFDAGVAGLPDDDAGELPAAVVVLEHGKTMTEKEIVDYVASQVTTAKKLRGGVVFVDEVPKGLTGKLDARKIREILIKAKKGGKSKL
#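 Biochemical qHTS of compounds, final roughly 60 µM downward over six points, against 10 nM purified firefly luciferase using Km concentrations of substrates (10 uM D-luciferin, 10 uM ATP) in Tris acetate pH 7.5 buffer; luminescence output.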
# ELG1 genotoxic: inducers of genotoxicity in HEK293T ELG1-luciferase cells; HEK293T ELG1-luciferase reporter, luminescence, 16 h; Potency, µM (highest dose often 46 µM), hits mostly activators; actives 1.3% (n = 330,000); AID 504466; further: nearly all actives have a fitted effect of over 60% in size
#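 Cells (2,000/well) expressing the ELG1-luciferase fusion are dosed by pin tool and kept 16 hr at 37 °C, 5% CO2. Signal comes from ONE-Glo luciferase reagent after 30 min at room temperature.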
# Hits are given with their value; 0 = inactive; ? = inconclusive; - = no result given; [ ] = remark or other dose. A selection: hits, their analogues and other compounds. The true share with any hit is near 7.4%. The call rests on the fitted dose curve; in most records, active means well fitted curve in the direction sought with a large enough effect; inconclusive means small, poorly fitted or top-dose-only effect, or another doubt; inactive means no such curve, though single readings can be large; an effect the other way counts as inactive or inconclusive.
SMILES,NPC1 promoter act,Rab9 promoter act,p53 reactivation,SMN2 splice enh,FLuc counter,ELG1 genotoxic
N#C/C(=C/c1cccs1)c1ccccn1,2.82µM,4.47µM,0,-,12µM,?
CCCS(=O)(=O)c1nc(S(=O)(=O)c2ccc(C)cc2)c(NCc2ccccc2)s1,-,-,-,0,0,-
CCOC(=O)c1n[nH]c(=O)c2ccccc12,0,0,0,-,0,0
COc1ccccc1NC(=S)N/N=C/c1ccc(O)cc1,?,?,?,11µM,?,?
CC(=O)c1cccc(NC(=O)C(C)OC(=O)CCN=C2NS(=O)(=O)c3ccccc32)c1 (stereo not given),0,0,0,-,0,0
COc1cc(/C=C/c2nc(C#N)c(NC(C)c3ccccc3)o2)cc(OC)c1OC (stereo not given),-,-,-,?,0,-
CCOC(=O)c1sc2nc(-c3cccnc3)ccc2c1N,0.447µM,0.501µM,0,-,0.477µM,2.59µM
COC(=O)C1C(=O)c2c([nH]c(C(=O)OC3CCCC3C)c2C)CC1C (stereo not given),1.6µM,1.4µM,?,11µM,2.4µM,4.6µM
O=C(c1cccs1)N1CCn2c1nc1ccccc12,2.8µM,4µM,?,13µM,?,?
Cc1cccc2c(C(=O)N3CCN(c4ccccn4)CC3)cc(-c3cccc(Br)c3)nc12,0,0,0,-,0,0
COc1cc(CCN2C(=O)c3cccc4cccc(c34)C2=O)c(S(=O)(=O)N2CCC(C)CC2)cc1OC,0,0,0,0,?,0
COC(=O)c1ccc(C#CC(NP(=O)(c2ccccc2)c2ccccc2)c2ccccc2)cc1 (stereo not given),-,-,-,0,-,-
COc1ccccc1CNc1ccnc(-c2ccccc2C(F)(F)F)n1,-,-,-,0,-,-
Cc1ccc(C(C2C(=O)CC(C)(C)CC2=O)C2C(=O)CC(C)(C)CC2=O)s1,0,0,0,0,21.3µM,0
NCCN,-,-,-,0,-,-
O=C(/C=C/c1cccc(F)c1)c1ccc(N2CCOCC2)cc1,?,?,?,-,1.1µM,?
COc1ccc(Br)cc1CNC(=O)Cn1ncn2nc(-c3cccs3)cc2c1=O,-,-,-,-,0,-
O=S(=O)(Nc1cccc(-c2ccc(N3CCCC3)nn2)c1)c1ccccc1C(F)(F)F,-,-,-,-,17µM,-
O=c1c2ccccc2nc(COc2ccccc2)n1/N=C/c1ccc(O)c(O)c1,0,0,0,-,26.9µM,0
C=C(C)CSc1nc(N)c(C#N)c(-c2ccc(C)cc2)c1C#N,-,-,-,0,15.1µM,-
CC(=O)Nc1ccc2c(c1)nc1n2CCSC1,0,0,0,0,0,0
COc1ccccc1C(=O)Nc1nc(-c2cccs2)c(NC(C)=O)s1,0,?,0,?,0.76µM,9.2µM
CC(=O)Oc1ccc2c3c(c(=O)oc2c1)CCCC3,0,0,-,-,0,0
O=[N+]([O-])c1ccc(S(=O)(=O)Nc2nnc(C(F)(F)F)s2)cc1,0,0,-,-,0,0
Fc1ccc(-c2nc3ccccc3[nH]2)cc1,2.5µM,2.5µM,0,10µM,12µM,?
SMILES,NPC1 promoter act,Rab9 promoter act,p53 reactivation,SMN2 splice enh,FLuc counter,ELG1 genotoxic
COc1cccc(/C=N/NC(=S)Nc2cccnc2)c1,0,0,0,0,15µM,0
O=C(COC(=O)c1ccccc1O)NCCC1=CCCCC1,0,0,0,0,?,0
N/C(=N\OC(=O)c1ccc(Cl)cc1[N+](=O)[O-])c1cccnc1,0,?,?,-,24µM,?
Cc1ccc(/C=N\Nc2cn[nH]c(=O)c2Cl)cc1,0,?,0,0,24µM,21µM
O=C(O)c1ccncc1.O=C(O)c1ccncc1.[Cl][Pt]([Cl])([Cl])[Cl],-,-,-,0[9.22 µM],-,-
Cc1cc(C(=O)CSc2nnc(N)s2)c(C)n1Cc1cccs1,0.56µM,0.28µM,0,0,0.85µM,0.92µM
O=C(CCN1CCc2ccccc21)c1ccc2c(c1)OCCO2,?,?,0,0,8.5µM,0
CCc1cc2c(=O)c(-c3nc(C)cs3)coc2cc1O,0,?,?,-,1.9µM,?
Cc1ccc(OCCCCn2nnc3sc4c(c3c2=O)CCC(C)C4)cc1 (stereo not given),-,-,-,0,0,-
COc1ccc(OCc2cc(C(=O)N3CCOCC3)no2)c(Cl)c1,1.6µM,1.4µM,?,-,6.7µM,18µM
Fc1ccc2nc(N3CCCC3)sc2c1,2.24µM,?,0,12.6µM,12µM,?
Cc1c(N=Nc2ccc(O)cc2)c(=O)n(-c2ccccc2)n1C,0,0,0,0,0,0
CC(=O)Nc1nc(-c2ccc3c(c2)CCO3)cs1,?,?,0,?,12µM,0
O=C(N/N=C\C=C\c1ccc(Br)cc1)c1ccc2c(c1)OCO2,0,0,0,-,0,0
Cc1ccc(C(=O)Nc2cnc3ccccn3c2=O)cc1,2.24µM,1.58µM,0,11.2µM,16.9µM,4.61µM
O=[N+]([O-])c1ccc(N/N=C/c2cccnc2)cc1,0,0,-,-,?,0
CN(C)C(=O)c1c(NC(=O)c2ccccc2F)sc2c1CCCC2,-,-,-,0,0,-
COc1ccccc1C(=O)Nc1nnc(-c2ccccc2)s1,?,0,?,-,13µM,?
O=C(Nc1nc2cc3c(cc2s1)OCO3)c1cccc(N2C(=O)CCC2=O)c1,0,0,0,-,0.95µM,0
CCCOC(=O)c1c(NC(=O)/C=C/c2cnn(C)c2C)sc(C(=O)OC)c1C,0,0,0,0,0,0
CC(C)c1ccc(Nc2sc(C(=O)c3ccccc3)c(N)c2S(=O)(=O)c2ccccc2)cc1,-,-,-,-,0,-
COC(=O)c1ccc(NC(=O)c2ccc(OC(C)=O)c(OC)c2)cc1,?,?,0,?,11µM,?
O=C(COC(=O)c1cc[n+]([O-])cc1)Nc1cc([N+](=O)[O-])ccc1Cl,0,0,0,-,0,0
Cc1ccccc1-c1ncnn1-c1sc2c(c1C#N)CCCCC2,-,-,-,0,0.338µM,-
Cc1cccc(OCC(=O)Nc2cccc(O)c2)c1,0,0,?,0,16.9µM,10µM
Cc1[nH]c(C)c(S(=O)(=O)NCc2ccc(F)cc2)c1C(=O)N1CCCCC1,0,0,0,-,0,0
Cn1c(=O)cc(SCC(=O)N2CCN(c3ccccc3F)CC2)c2ccc(Cl)cc21,-,-,-,0,0,-
